Several values for one entry are separate records, joined by “and”; a condition that tells them apart may be missing. Equal entries are not always repeated. A number with no mark means an inactive call.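 Rule for the calls: active = relative NQO1 transcription at 1 µM of 250% or more; inconclusive = relative NQO1 transcription between 200% and 250%; inactive = relative NQO1 transcription under 200%.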
assay: qHTS of Nrf2 Activators: Hit Validation in NQO-1 Induction Assay; settings: Hepa1c1c7 cells, NQO1 mRNA qPCR, 24 h; at 1 µM; stronger effect = higher value
From the text: Many diseases have some form of oxidative stress injury and ties to inflammation, causing a host of problems for the patient. The antioxidant response element (ARE) plays an important role in alleviating the harmful effects of oxidative stress. The antioxidant response element (ARE) is a transcriptional regulatory element involved in the activation of genes coding for a number of antioxidant proteins and detoxifying enzymes. These enzymes work in concert to protect tissues from oxidative insults and chemical toxicities in human hepatocytes and immune cells. The protective effects of ARE activation are primarily triggered through Nrf2 (NF-E2-related factor) binding to and activating AREs. It is known that Nrf2 controls the production of over 250 antioxidant and detoxification proteins (Hu et al., 2006), thereby protecting tissues by increasing cellular antioxidant content and suppressing inflammatory signaling pathways. The transcription factor Nrf2 is a central link between oxidative chemicals, such as phenolic antioxidants and electrophilic compounds, and the activation of ARE. Nrf2 levels are constitutively low as a consequence of its interaction with Keap1, which targets its degradation (Zipper and Mulcahy, 2002). Electrophiles react with key cysteine residues in Keap1, releasing Nrf2 and allowing its translocation to the nucleus. Once within the nucleus, Nrf2 complexes with coactivators such as p300, and binds to the AREs to induce gene transcription of cytoprotective enzymes, resulting in the prevention of toxicity. Activation of Nrf2 protects tissues by increasing cellular antioxidant content and suppressing inflammatory signaling pathways. Identifying novel and potent Nrf2 activators by using the AREc32 cell line to detect ARE activation by small molecules will lead to the identification and development of probes to study protective pathways in multiple tissues. These specific probes are essential to study the ARE pathway, and eventually to determine whether this pathway does activate genes that could protect against a host of diseases, including cardiovascular diseases, obesity, diabetes, Alzheimer's, and Parkinson's disease. This project's aim is to identify novel and potent Nrf2 activators by using the AREc32 cell line to detect ARE activation by small molecules, which will lead to the identification and development of probes to study the ARE pathway. Compounds that were identified in the primary screen were tested in this secondary assay to assess whether a hit also activates Nrf2 transcription of the target gene NQO-1. NIH Chemical Genomics Center [NCGC] NIH Molecular Libraries Probe Centers Network [MLPCN] MLPCN Grant: DK081461 Assay Submitter (PI): Curtis Klaassen, University of Kansas Medical Center
Hepac1c7 cells were seeded into 24-well plates at a density of 30,000 cells/well in 1 mL complete media per well and cultured overnight to allow attachment. Cells were treated the next day with compounds (1 uM)or positive control for 24 h. Total RNA samples were then isolated by using RNAzol B reagent (Tel-Test, Inc., Friendswood, TX) according to the manufacturer's protocol. Total RNAs were reverse-transcribed into cDNA by High Capacity cDNA Archive Kits (Applied Biosystems, Foster City, CA) and the resulting cDNA was used for real-time PCR analysis using SYBR(R) Green PCR Master Mix in a 7900HT Fast Real-Time PCR System.

Compound | relative NQO1 transcription
O=C(Nc1ncnc2sc3c(c12)CCCCC3)c1ccco1 | 163% and 137%
CS(=O)(=O)c1nc(S(=O)(=O)c2ccc(Cl)cc2)c(N2CCOCC2)s1 | 129%
COc1ccc(NC(=O)c2cc(-c3ccco3)on2)c(OC)c1 | 75%
Clc1ccc2c(NCc3ccccn3)ncnc2c1 | 83%
O=C(Nc1ncnc2sc3c(c12)CCC3)c1ccco1 | 175%
COC(=O)c1c(NC(=O)c2ccccc2)sc(C(N)=O)c1C | 60%
Cc1nc(NCc2ccco2)nc2c1C(=O)CC(C)C2 (stereo not given) | 175%
O=C(Nc1cccc2ncccc12)c1ccc(Cl)cc1 | 136%
COc1ccccc1NC(=O)c1cc(Cl)nc2ccccc12 | 79%
COc1ccc(NC(=O)c2cc(-c3cccs3)on2)c(OC)c1 | 129%

— PubChem BioAssay AID652013 (National Center for Advancing Translational Sciences (NCATS), 2013)
